Most compounds without a hit are left out; they make up all but 13% or so of the library.
CHX counter = Cycloheximide Counterscreen for Small Molecule Inhibitors of Shiga Toxin; cell reporter, cycloheximide protein synthesis inhibition counterscreen; max response, %; 300,000 tested, 12% active; in the data active means max response mostly above about 13%, no sharp cut-off; inactive means mostly below about 14%; further: read at 38.3 µM for the half of the compounds with a filed dose
Marburg entry inh = qHTS for inhibitors of binding or entry into cells for Marburg Virus; Marburg virus pseudotyped entry inhibition, cell reporter; Potency, µM (highest dose often 37.8 µM), actives largely listed as inhibitors; 300,000 tested, 1.8% active; calls by dose curve; tested in HEK293 cells
HCV inhibitor = qHTS Assay for Inhibitors of Hepatitis C Virus (HCV) | 340,000 tested, 3.4% active | AID 651820, 2012 | Potency, µM (highest dose often 41.8 µM), hits mostly inhibitors | Huh7.5.1 HCVcc-Cre infection, luciferase reporter, 44 h; active means well fitted inhibition curve with a large enough effect; inconclusive means small, poorly fitted or top-dose-only effect, or another doubt; inactive means no such curve, though single readings can be large or run the other way
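Cells (1,000/well) were plated 4 h before compound, then infected with HCVcc-Cre virus (~0.5 moi). After 44 h further culture, infection was read as luciferase luminescence following a 15 min substrate incubation at room temperature.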
LASV entry inh = qHTS for Inhibitors of binding or entry into cells for Lassa Virus | Potency, µM (series often up to 37.9 µM), usual class: inhibitors | Lassa virus pseudotype entry inhibition, cell reporter | 300,000 tested, 1.2% active | AID 540256, 2011; calls by dose curve; tested in HEK293 cells; further: nearly all actives have a fitted effect of over 50% in size
Shiga toxin inh = A qHTS for Small Molecule Inhibitors of Shiga Toxin. inhibition, % at 38.7 µM. Vero cells, Shiga toxin protein synthesis inhibition reporter. 290,000 tested, 9.2% active; in the data active means inhibition mostly above about 28%, no sharp cut-off; inactive means mostly below about 43%
FMDV antiviral = High Throughput Screening for Foot and Mouth Disease Virus Antivirals; FMDV antiviral cell-based qHTS; Potency, µM (doses to about 57.9 µM), actives largely listed as inhibitors; 410,000 tested, 1.2% active; AID 1159524, 2015; calls by dose curve; tested in HEK293T cells; further: read-out not given here; nearly all actives have a fitted effect of over 45% in size
Of the large screens only hits and unclear results are named; the others gave an inactive call.

COc1ccc(NC(=O)C(C)N2c3cccc4cccc(c34)S2(=O)=O)cc1OC (stereo not drawn)	Marburg entry inh inconclusive, HCV inhibitor 6.31µM (no result: FMDV antiviral)
Cc1cccc(N2CCN(c3nc4ccccc4c4nc(-c5cccnc5)nn34)CC2)c1C	none (no result: CHX counter, HCV inhibitor, LASV entry inh, Shiga toxin inh)
O=S(=O)(c1ccc(Br)cc1)N1CCCc2ccccc21	CHX counter 12, Marburg entry inh inconclusive, HCV inhibitor inconclusive
O=C(Cn1cc(S(=O)(=O)Cc2cccc(Cl)c2)c2ccccc21)NCc1ccccc1Cl	none (no result: CHX counter, Marburg entry inh, HCV inhibitor, Shiga toxin inh)
CCOC(=O)c1c(C)[nH]c(C)c1C(=O)COC(=O)c1ccccc1O	none
CCCCn1c(=N)n(CC(O)c2ccccc2)c2ccccc21 (stereo not drawn)	Marburg entry inh 13µM, HCV inhibitor inconclusive, LASV entry inh inconclusive
O=C(CN1CCOCC1)Nc1ccc(OC(F)(F)F)cc1	CHX counter 21 (no result: Marburg entry inh, LASV entry inh)
CC1=CC(=C2C(=O)c3ccccc3C2=O)C=C(C)N1C	CHX counter 26, Marburg entry inh inconclusive, LASV entry inh inconclusive
Cc1ccc(-n2nnc(-c3cccnc3)n2)cc1	none (no result: CHX counter, Marburg entry inh, LASV entry inh, Shiga toxin inh)
Nc1nnc(-c2ccc(Cl)cc2)s1	none (no result: FMDV antiviral)
Cc1oc(-c2ccccc2Cl)nc1CSc1nc2c(c(=O)[nH]1)CCC2	FMDV antiviral 22µM
CCc1ccc(-c2nn(-c3ccccc3)cc2C2SCC(=O)N2Cc2ccco2)cc1 (stereo not drawn)	HCV inhibitor inconclusive
O=[N+]([O-])c1cccc(S(=O)(=O)Nc2nc3ccccc3nc2Nc2cccc(S(=O)(=O)N3CCCCC3)c2)c1	HCV inhibitor 10µM, FMDV antiviral inconclusive (no result: Marburg entry inh, LASV entry inh)
Cc1cc(OCCOCCN(C)CCO)cc(C)c1Cl	HCV inhibitor inconclusive
C=CCC(=O)NC(C)c1cnn(-c2ccccc2C)c1C (stereo not drawn)	none (no result: Marburg entry inh, LASV entry inh)
COc1ccc(/C(C)=N/OCC(=O)Nc2nc3ccccc3s2)cc1	CHX counter 12.1
Cc1ccc(-c2csc(NC(=S)NC(=O)/C=C/c3ccco3)n2)cc1	Marburg entry inh inconclusive, HCV inhibitor 13µM, LASV entry inh inconclusive
COc1ccccc1CNC(=O)C(=O)NCCC1CCCCN1S(=O)(=O)c1cccs1 (stereo not drawn)	Marburg entry inh inconclusive, HCV inhibitor 11µM, LASV entry inh inconclusive, FMDV antiviral inconclusive (no result: CHX counter, Shiga toxin inh)
CCNc1ccccc1C(=O)O	none (no result: Marburg entry inh, LASV entry inh)
NC(=O)c1ccsc1NC(=O)c1ccc(S(=O)(=O)N2CCCCC2)cc1	CHX counter 46.0, Shiga toxin inh 65.5 (no result: Marburg entry inh, LASV entry inh)
Cc1cccc(N=C2NN=C(c3c(C)[nH]c4ccccc34)CS2)c1	Marburg entry inh inconclusive, HCV inhibitor inconclusive, LASV entry inh inconclusive, FMDV antiviral inconclusive
CN1CCN(C(=S)Nc2cc([N+](=O)[O-])ccc2Cl)CC1	CHX counter 11
O=C(COc1ccc(F)cc1)N1CCC(Cc2ccccc2)CC1	CHX counter 14 (no result: Marburg entry inh, LASV entry inh)
Cc1cnc(SCC2CCCO2)nc1C1CCCN(Cc2cc3c(cc2Cl)OCO3)C1 (stereo not drawn)	none (no result: CHX counter, Marburg entry inh, HCV inhibitor, LASV entry inh, Shiga toxin inh)
COc1ccc(/C=N/OCC(=O)Nc2nc3ccccc3s2)cc1OC	CHX counter 20.1
C/C(=N\NC(=S)NC1CCCCC1)c1ccccc1	CHX counter 12
CS(=O)(=O)c1ccc(Cl)c(NC(=O)CN2CCN(S(=O)(=O)/C=C/c3ccccc3)CC2)c1	HCV inhibitor inconclusive (no result: CHX counter, Marburg entry inh, LASV entry inh, Shiga toxin inh)
CCOc1ccccc1N1CCN(C(=O)[C@@H]2CCCN2C2=NS(=O)(=O)c3ccccc32)CC1	none (no result: CHX counter, Marburg entry inh, LASV entry inh, Shiga toxin inh)
COc1ccc(C(=O)C(C)OC(=O)c2sc(C)nc2C)cc1 (stereo not drawn)	none (no result: CHX counter, Marburg entry inh, LASV entry inh, Shiga toxin inh)
O=C(O)c1ncn(Cc2ccc(Br)cc2)c1C(=O)O	Marburg entry inh inconclusive, FMDV antiviral 35µM
Cc1ccc(-n2ncc3c(=O)n(CC(=O)N4CCN(c5ccccc5)CC4)cnc32)cc1	none
COc1ccc(O)c(/C=N/Nc2nc(C)cc(-c3ccccc3)n2)c1	Marburg entry inh inconclusive, HCV inhibitor 4µM (no result: CHX counter, Shiga toxin inh)
O=C(CSc1nnc(C2CC2)n1Cc1ccccc1)c1cc2ccccc2o1	Marburg entry inh inconclusive, LASV entry inh inconclusive
CCc1ccc(S(=O)(=O)Nc2ccccn2)cc1	none (no result: Marburg entry inh, LASV entry inh)
